Source: PubChem BioAssay (EPA / NIEHS)
“And” between values parts separate entries of the source, which are not always exact repeats. Equal values may be shown once. Inconclusive results are not listed. A structure can be active in one record and inactive in another. The source made the active and inactive calls. How the source made its calls: active means hit-call score of the fitted dose curve at least 0.9, where 1 is the maximum; inconclusive means response in the unintended direction; inactive means score below 0.9.

Assays:
[1] = Tanguay_ZF_120hpf_ActivityScore_legacy: (Legacy) Oregon State University Tanguay Lab 120 Hour Post-fertilization zebrafish Assay Score for Activity (AID 2283742);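 on AC50: static exposure from 6 hpf until 120 hpf at 28 °C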
Method in brief: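 Tropical 5D wild-type zebrafish embryos, dechorionated with pronase at 4 hpf, were exposed singly from 6 hpf to 120 hpf statically at 28C in 0.64% DMSO. Malformations and mortality were scored as binary by brightfield, with the activity score combining 18 morphology components.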

[2] = ArunA_CellTiter_hNC: Viability Assessment in the ArunA Biomedical's Oris Neural Crest (hNC) Cell Migration Assay (AID 2283752)
Method in brief: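 Viability of embryonic neural crest stem cells from the H9 line is scored 72 h after dosing, with DMSO as negative control and baseline. A drop in CellTiter Aqueous One signal indicates cytotoxicity.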

[3] = ArunA_CellTiter_hNP: Viability Assessment in the ArunA Biomedical's Oris Neural Crest (hNC) Cell Migration Assay (AID 2283753)
Method in brief: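 H9-derived hNP1 neuroprogenitors, 60,000/well on Matrigel, cultured 16 h, then 72 h chemical exposure in test medium. Cell titer via CellTiter Aqueous One; positive-direction fit vs DMSO.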

[4] = ArunA_Migration_hNP: ArunA Biomedical's Oris Neuroprogenitor (hNP) Cell Migration Assay (AID 2283754)
Method in brief: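 Human H9-derived hNP1 neuroprogenitors on Matrigel with LIF/bFGF, plated around seeding stoppers for 16 h at 37C; stoppers removed at start of 72 h chemical exposure. Calcein-AM staining, fluorescence 494/517 nm in detection zone; loss-of-signal vs DMSO; cytochalasin D control.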

[5] = ArunA_Migration_hNC: ArunA Biomedical's Oris Neural Crest (hNC) Cell Migration Assay (AID 2283755)
Experimental: ArunA_Migration_hNC is a cell-based, single-readout assay that uses human H9-derived embryonic neural crest stem cells (hNC). Measurements were taken 72 hours after chemical dosing in a 96-well plate.ArunA_Migration_hNC is an assay component measured from the ArunA_Migration_hNC assay. It is designed to make measurements of cell migration, a form of distribution reporter, as detected with fluorescence intensity signals by HCS Fluorescent Imaging technology. Data from the assay component ArunA_Migration_hNC was analyzed at the endpoint, ArunA_Migration_hNC, in the positive analysis fitting direction relative to DMSO as the negative control and baseline of activity. […]
To assess the hNP and hNC migration and cell titer endpoints, 60,000 cells per well were plated onto Matrigel in basal growth medium with LIF and bFGF in a 96-well plate format. […] Cell viability in the detection zone was quantitated using a Flexstation3 microplate reader (ex494 nm/em 517 nm). Corresponding cell titer endpoints were assessed for the hNP and hNC cells using the Promega CellTiter Aqueous One Solution Cell Proliferation Assay (Cat no. G3581; CellTiter 96). Finally, to gain insight into the mechanisms by which cells migrate into the detection zone, Ki-67 expression was quantified for 10 additional chemicals in the hNP and hNC systems. […]

[6] = ArunA_NOG_NucleusCount: ArunA Biomedical's Neurite Outgrowth (NOG) Assay for Nucleus Count (AID 2283756)
Method in brief: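 Human H9-derived differentiated neurons were exposed for 48 h right after seeding. Hoechst-stained nuclei gated by size and intensity were counted by automated high-content imaging as viable neurons. Loss of signal vs DMSO.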

[7] = ArunA_NOG_NeuriteLength: ArunA Biomedical's Neurite Outgrowth (NOG) Assay for Neurite Length (AID 2283757)
Method in brief: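 Differentiated human H9-derived neurons were exposed for 48 h from seeding, then stained with Hoechst and βIII-tubulin. Automated high-content imaging gave total neurite length per valid neuron, counting processes >10 um. Loss of signal was scored versus DMSO.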

[8] = ArunA_NOG_NeuritesPerNeuron: ArunA Biomedical's Neurite Outgrowth (NOG) Assay for Neurites Per Neuron (AID 2283758)
Method in brief: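 Differentiated human H9-derived neurons exposed to chemicals for 48 h from seeding, then stained with Hoechst and βIII-tubulin/DyLight 488. Automated imaging counted neurites (processes >10 um) per valid neuron; loss of signal versus DMSO scored.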

[9] = ArunA_NOG_BranchPointsPerNeurite: ArunA Biomedical's Neurite Outgrowth (NOG) Assay for Branch Points Per Neurite (AID 2283759)
Method in brief: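 Automated image analysis traced neurites (processes >10 um) from valid cell bodies after Hoechst and βIII-tubulin staining. hNN cells from H9 embryonic stem cells, 48 h exposure. Fitted bidirectionally against DMSO.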

[10] = system: Thyroperoxidase (TPO), gene 445522; experiment: CCTE_Simmons_GUA_TPO: CCTE's Guaiacol Assay for Thyroperoxidase (TPO) Inhibition, Simmons Lab (AID 2283750)
Method in brief: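 Porcine thyroid microsomes (25 ug) in 200mM potassium phosphate, preincubated 30 s at 37C with compound (8 concentrations, 5 nM–87.5 uM) and 35mM guaiacol; 1mM H2O2 starts reaction. Absorbance change at 450nm over first 80 s; loss of signal versus DMSO, three replicates.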

CC(C)CCCCCCCOC(=O)CCCCC(=O)OCCCCCCCC(C)C
outcome [1]: inactive

Cn1c(=O)c2c(ncn2C)n(C)c1=O
outcome [1]: inactive

CC(=O)OC[C@H]1O[C@@](COC(C)=O)(O[C@H]2O[C@H](COC(C)=O)[C@@H](OC(C)=O)[C@H](OC(C)=O)[C@H]2OC(C)=O)[C@@H](OC(C)=O)[C@@H]1OC(C)=O
outcome [1]: inactive

CC[C@H]1CC[C@H](NCc2cc3c(cc2OC)[C@H]2C[C@H]2C(=O)N3C)[C@H](c2ccccc2)N1
outcome [1]: inactive

Cc1[nH]cnc1C[C@H]1CCc2c(C)c3ccccc3n2C1=O
outcome [1]: inactive

CNS(=O)(=O)c1cc(C(=O)N2CCC(CCN3C4CCC3CC(n3c(C)nc5ccccc53)C4)(c3cccc(F)c3)CC2)c(Cl)cc1F (centres undefined)
outcome [1]: inactive

CCCCCCCCCCCCCCCO
outcome [1]: inactive

O=C1CCC(N2C(=O)c3ccccc3C2=O)C(=O)N1 (centres undefined)
outcome [1]: inactive

CN(C)c1ccc(N=NS(=O)(=O)O)cc1
outcome [1]: inactive

CC(=O)c1ccc2c(c1)[C@H](NC(=O)c1ccc(F)cc1)[C@@H](O)C(C)(C)O2
outcome [1]: inactive

CC(=O)OCCC(C)C
outcome [1]: inactive

COCCOCCOCCOC
outcome [1]: inactive

O=C(O)c1cc(N=Nc2ccc(S(=O)(=O)Nc3ccccn3)cc2)ccc1O
outcome [1]: inactive

CCCC(=O)OCC
outcome [1]: inactive

O=C(O)CCN(C1(C(=O)NO)CCCC1)S(=O)(=O)c1ccc(Oc2ccc(F)cc2)cc1
outcome [1]: inactive

C=CC(=C)CCC=C(C)C
outcome [1]: inactive

Cc1c(-c2cccnc2)c2ccccc2n1CCCCC(=O)O
outcome [1]: inactive

O=C(O)c1cccc(N(Cc2cccnc2)c2ccc(OC(F)F)c(OC(F)F)c2)c1
outcome [1]: inactive

COC(=O)c1ccccc1O
outcome [1]: inactive

CC(C)=CCC/C(C)=C\CO
outcome [1]: inactive

CCOc1cccc(-n2cc(C(=O)N3CCN(c4cc(C(=O)O)c5ccccc5c4)CC3)nc2-c2ccc(C)cc2)c1
outcome [1]: inactive

CN(C)c1ccc(Cc2ccc(N(C)C)cc2)cc1
outcome [1]: inactive

CC(C)=CCCC(C)CCO (centres undefined)
outcome [1]: inactive

Nc1cccc(N)c1
outcome [1]: inactive

CCCCCCCCO
outcome [1]: inactive

Fc1ccccc1[C@@H](F)COC1CCC(Nc2ncnc3[nH]ncc23)CC1 (some centres undefined)
outcome [1]: inactive

CC1=CC(=O)CC(C)(C)C1
outcome [1]: inactive

O=C(OC[C@H]1O[C@@H](OC(=O)c2cc(O)c(O)c(OC(=O)c3cc(O)c(O)c(O)c3)c2)[C@H](OC(=O)c2cc(O)c(O)c(OC(=O)c3cc(O)c(O)c(O)c3)c2)[C@@H](OC(=O)c2cc(O)c(O)c(OC(=O)c3cc(O)c(O)c(O)c3)c2)[C@@H]1OC(=O)c1cc(O)c(O)c(OC(=O)c2cc(O)c(O)c(O)c2)c1)c1cc(O)c(O)c(OC(=O)c2cc(O)c(O)c(O)c2)c1
outcome [1]: inactive

Oc1ccc2c(c1)-c1ccccc1C2
AC50 [1]: 46.6 µM (active)

C1N2CN3CN1CN(C2)C3
outcome [1]: inactive

O=C(O)c1cccc(Oc2ccccc2)c1
outcome [1]: inactive

CCn1nc(Cc2ccccc2)cc1C1CCN(C[C@H]2C[C@H](N(C)[C@@H](C(=O)O)C(C)C)C[C@@H]2c2cccc(F)c2)CC1
outcome [1]: inactive

CNCc1ccc(NC(=O)c2c[nH]c3c2C(=O)CCC3)cc1
outcome [1]: inactive

COCCOc1cc2cc(C(=O)NC3CCN(C(C)C)CC3)n(CC(=O)Nc3ccc(Cl)cn3)c2cn1
outcome [1]: inactive

CC(C)=CCC/C(C)=C/CO
outcome [1]: inactive

CC(C)c1cccc(C(C)C)c1N1C(=O)c2ccc(O)cc2C1=O
AC50 [1]: 29.5 µM (active)
AC50 [2]: 4.05 µM (active) and 11.8 µM (active)
AC50 [3]: 20.7 µM (active)
AC50 [4]: 7.81 µM (active) and 3.04 µM (active)
AC50 [5]: 7.71 µM (active) and 2.24 µM (active)
outcome [6]: inactive
AC50 [7]: 13.3 µM (active)
outcome [7]: inactive
AC50 [8]: 5 µM (active) and 13.3 µM (active)
outcome [9]: inactive

Cc1ccc(N)cc1O
outcome [1]: inactive
AC50 [10]: 3.61 µM (active)

O=P(OC(CCl)CCl)(OC(CCl)CCl)OC(CCl)CCl
AC50 [1]: 38.3 µM (active)
outcome [2]: inactive
outcome [3]: inactive
outcome [4]: inactive
AC50 [5]: 1.97 µM (active)
outcome [6]: inactive
outcome [7]: inactive
outcome [8]: inactive
outcome [9]: inactive

CC(C)CCO
outcome [1]: inactive

COc1ccc2sc(C(=O)Nc3nnn[nH]3)c(OC(C)C)c2c1
outcome [1]: inactive

CCNc1ccccc1
outcome [1]: inactive
outcome [10]: inactive

CC(O)CN(CCN(CC(C)O)CC(C)O)CC(C)O (centres undefined)
outcome [1]: inactive

O=c1[nH]c2ccc(S(=O)CCN3CCC(Cc4ccc(F)cc4)CC3)cc2o1 (centres undefined)
outcome [1]: inactive

C[C@](N)(Cc1ccc(O)c(O)c1)C(=O)O
outcome [1]: inactive

CCCCC(CC)COC(=O)c1ccc(C(=O)OCC(CC)CCCC)cc1 (centres undefined)
outcome [1]: inactive
